Consider 40 molecules from PubChem BioAssay (NCI).

Compounds without any hit were thinned out: in the full panel of roughly 83,000, 20% have a hit.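 Activity criterion: percent growth below 10, measured after cells in 96-well plates were exposed to a single compound concentration for 48 hours.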 A number with no mark means an inactive call. Active and inactive are the calls of the source.

This assay deals with HCT-15 colon. Put plainly: NCI-60 one-dose screen, 48 h (100 = growth as untreated, 0 = no growth, -100 = all killed). As to conditions: 10 µM unless noted. The protocol: Growth inhibition of the HCT-15 human tumor cell line is measured as a screen for anti-cancer activity. Cells are grown in 96 well plates and exposed to the test compound for 48 hours. Compounds are tested at a single concentration, which is 10^-5 M for most compounds. The reported endpoint is percent growth (GI% or GIPRCNT), where numbers from 0 - 100% represent growth inhibition, and numbers from -100% - 0 represent cell death. For example, a value of 40 represents 60% growth inhibition. A value of 0 means no net growth occurred over the course of the experiment. A value of -40 indicates 40% of cells at the beginning of the experiment died by the end of the experiment. A value of -100 means all cells are dead at the end of the experiment.
NCI-60 Human Tumor Cell Lines Screen was performed using the standard one-dose NCI protocol, which is described in more detail at https://dtp.cancer.gov/discovery_development/nci-60/default.htm.
Compounds with GIPRCNT values below 10 were considered active. Activity score was based on GIPRCNT using the following formula: […]
Score is 0 for GIPRCNT values of 100 or above, 50 for GIPRCNT values of 0, and 100 for GIPRCNT values of -100.
Consider `Nc1nc(N)c2c(n1)NC(c1ccc(Cl)cc1)C1CCc3ccccc3C1=N2` (stereo not given), for which the growth is 45.9%.
With `O=C(CI)NC(=O)NC(=O)NCc1ccccc1`, the growth was 17.4%.
Regarding `Cc1ccc2nc(/C(C#N)=C(/CCCO)NC(Cc3ccccc3)C(=O)OCc3ccccc3)[nH]c(=O)c2c1` (stereo not given), the growth was 117%.
With `NC(=O)c1cccc([C@@H]2O[C@H](CO)[C@@H](O)[C@H]2O)c1`, the growth was 12.8%.
For the molecule `Oc1ccc(/C=C/c2ccc(O)cc2)cc1`, the growth was 33.3%.
For the molecule `COc1ccc(C2=CN3CC=CC3CC2=O)cc1` (stereo not given), the growth is 95.2%.
As for `Cc1ccc(C=C2C(=O)NC(=O)NC2=O)cc1`, the figure is 104%; as for `COc1ccc(/C=C/C(=O)c2cc(OC)c(OC)c(OC)c2)cc1OCC(=O)Nc1nc2ccc(OC(F)(F)F)cc2s1`, 11.7%; as for `COc1ccc(C2=CC(c3cc(OC)c(OC)c(OC)c3)n3ncnc3N2)cc1` (stereo not given), 14.5%.
As for `Cc1cccc[n+]1C1c2ccccc2-c2ccccc21`, the figure is 109%.
Consider `COc1ccc(C(=S)N2CCN(c3ccc(Cl)cc3)CC2)cc1`, for which the growth was 116%.
For `CCC1S/C(=N\N=C(\C)c2cc3cc(Cl)ccc3o2)N(c2ccccc2)C1=O` (stereo not given) the value was 107%; for `O=[N+]([O-])c1cc(NS(=O)(=O)c2ccccc2)ccc1NS(=O)(=O)c1ccccc1`, 72.1%; for `CCN(CC)c1ccc(CNc2cc(C)nc3ccccc23)cc1`, 69.6%.
As to `COc1cc(OC)c(C(=O)C(CN(C)C)CN(C)C)cc1OC`, the growth was -52.4% (active).
For `Cc1nnc(-c2ccc3c(c2)nc(/C=C/c2ccccc2)n3C2CCCCC2)o1` the value was 49.4%.
As for `C=C1C(=O)O[C@H]2[C@H]1CC/C(COC(=O)/C=C\C(=O)NCc1ccc(Cn3c(=O)sn(CCCCC)c3=O)cc1)=C\CC[C@@]1(C)O[C@@H]21`, the figure is 38.8%; as for `Cc1ccc(C)c(/C=C2\CN(C(=O)OC(C)(C)C)C/C(=C\c3cc(C)ccc3C)C2=O)c1`, 19.4%.
As to `O=C(Nc1ncc(Cc2cc(C(F)(F)F)ccc2Cl)s1)c1cccs1`, the growth is 21.9%.
As for `Cc1ccc2c(-n3nc(C#N)c(C#N)c3N)cc(=O)[nH]c2c1`, the figure is 87.9%; as for `COc1cc(/C=C/C(=O)c2ccc(-n3cc(CN4CCN(c5cc6c(cc5F)c(=O)c(C(=O)O)cn6C5CC5)CC4)nn3)cc2)ccc1O`, 71.7%; as for `Cc1ccc(-c2nc3nc(-c4ccccc4)nc(N4CCCN(S(C)(=O)=O)CC4)c3o2)cc1`, 73.3%.
For `C=C1C(=O)O[C@H]2[C@H]1CC/C(COC(=O)c1ccc(C(=O)O)s1)=C\CC[C@@]1(C)O[C@@H]21` the value was 4.14% (active).
As to `CNCc1cccc2c1OCCOCCOCCNS(=O)(=O)c1ccc(cc1)-c1cnc(N)c(n1)C(=O)N2`, the growth was 89.8%.
For the molecule `CC(=O)ON1CCCC(P(=O)(OCCSC(=O)C(C)(C)C)OCCSC(=O)C(C)(C)C)C1=O` (stereo not given), the growth is 12.1%.
For the molecule `O=C(O)c1cn(C2CC2)c2cc(N3CCN(C(=O)Nc4nc(-c5ccc(Br)cc5)cs4)CC3)c(F)cc2c1=O`, the growth is 14.3%.
`O=C(NNc1cnccn1)c1nc2cc(F)ccc2n2cccc12`: the growth is 25.7%.
For `COC(=O)CCC/C=C\C[C@H]1C=CC(=O)/C1=C/C[C@@H](O)C/C=C\CC(F)(F)F` the value was -18.5% (active); for `COc1ccc2c(c1)/C(=N/c1n[nH]c(=S)s1)C(=O)N2`, 104%.
On to `[2H]C([2H])([2H])Oc1ccc(F)cc1/C=C/C(=O)/C=C(/C=C/c1cc(F)ccc1OC([2H])([2H])[2H])OB(F)F`, for which the growth is 63.8%.
For `CN(Cc1ccccc1)c1nc(Cl)c(C2CC(c3ccccc3)=NN2c2ccccc2)s1` (stereo not given) the value was 94.2%; for `C#CCO[C@H]1CC(CC#C)(CC#C)C(=O)[C@@H]2[C@H]1[C@H]1C[C@@H]3[C@@]4(C)CCC[C@@](C)(C(=O)OC)[C@@H]4CC[C@@]23C=C1C(C)C`, 98.2%; for `S=c1[nH]c(=S)c2c(-c3ccccc3)c(-c3ccccc3)oc2[nH]1`, 99.1%.
As to `COCCn1cc(-c2csc(-c3c[nH]c4ccc(Br)cc34)n2)c2cccnc21`, the growth was 13.1%.
For `c1nc2ccc(-c3cc4ccc5[nH]ncc5c4c4c3CCCC4)cc2[nH]1` the value was 94.8%; for `COC(=O)c1c2c(n3ccccc13)C(=O)c1ccccc1C2=O`, 51.4%.
As for `C=C(c1ccc(OC)c(/C=C/C(=O)c2ccc3c(c2)OCO3)c1)c1cc(OC)c(OC)c(OC)c1`, the figure is -8.44% (active); as for `Cc1[nH]c(C2CC(c3ccc(C(F)(F)F)c(F)c3)=NN2c2ccccc2)c(C)c1C(=O)NCC(F)(F)F` (stereo not given), 76.2%.
For the molecule `CCCCCN(CCCCC)CC(O)c1cc(C)c2ccc3cc(C(C)C)ccc3c2c1` (stereo not given), the growth is -86.3% (active).
Take `O=C(Nc1ccc(Br)cc1)C1=NCCCCN1`: the growth is 62.2%.
